Target: C2orf55
Assay: pooled miR-30 sensor sort-seq; sequence = guide strand
Settings: shRNA
Also: reference of the scale not given here.

Sequence	sensor-assay potency score (higher = more potent)
TTAGATTTTTTCTTTCCTGTGC	0.654
TTGAATTTAGATTTTTTCTTTC	-0.493
TTGTTTGCCACAATACACTGGC	0.782
TTTGTTTGCCACAATACACTGG	-0.196
TTATCCTCTTTGTTTTGCCTGG	-0.575
TTTGCCACAATACACTGGCAGT	-1.43
TTATTTTTGGAAACAGTCTATG	-0.924
TTTTTGGAAACAGTCTATGAAT	-1.5
TTGATGATAAAATCAATCTTTA	-0.855
ATTATTTTTGGAAACAGTCTAT	-0.496
TTTCTTTCTGGCAAGTTCCATC	-0.776
TTTCTGGCAAGTTCCATCCAGG	-0.596

Target: C2orf57
Assay: as above
Settings: shRNA

Sequence	sensor-assay potency score (higher = more potent)
TTCTCCTCAGCAGACTTGGTGG	-0.95
TTCTGGAACAACTGCACTCTTG	-1.11
AACAACTGCACTCTTGTCTTTG	-0.961
TAAAGCTTCAGCTTCAGGGTGT	0.632
TAGACCTGCTGTCATCCACGTT	-1.17
AAAACCACTAGACTCTGACTTG	-0.273
TCTCTCAGGAACACTCGCCATT	-1.27
TTGTCCTTGCGTCTTGAACCTG	-1.12

— the OligoGym collection
